Compound activity deposited in PubChem BioAssay by National Center for Advancing Translational Sciences (NCATS).
HTT aggregate – mutant huntingtin aggregation inhibition; hit rate 1.1% among 220,000; AID 1688; PC12 HttQ103-GFP aggregates, Acumen cytometry, 40 h; Potency, µM (top dose mostly 46.1 µM), for the others: at the top dose activity change, negative = inhibition, usual class: inhibitors; active = well fitted curve in the direction sought with a large enough effect; inconclusive = small, poorly fitted or top-dose-only effect, or another doubt; inactive = no such curve, though single readings can be large; an effect the other way counts as inactive or inconclusive; also: potency is read from the fitted curve at half-maximal effect; % is scaled to controls: 0 for no effect and ±100 for the full control effect; nearly all actives have a fitted effect of over 60% in size
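PC12 cells with ecdysone-inducible HTT exon1 Q103-GFP, induced by 100 nM tebufenozide, given compounds in a concentration series. GFP aggregates (1–25 um, 6 SD above background) counted in lysates by laser-scanning cytometry, 488 nm excitation.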
HPGD inh – HPGD (human) dehydrogenase inhibition; hit rate 4.3% among 150,000; purified HPGD, NADH fluorescence kinetic, PGE2 substrate; P15428; Potency, µM, inactives show at the highest dose activity change, negative = inhibition, most hits filed as inhibitors; also: potency is read from the fitted curve at half-maximal effect; % is scaled to controls: 0 for no effect and ±100 for the full control effect
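20 nM HPGD preincubated 15 min at room temperature with compound in 50 mM Tris-HCl pH 8, 0.01% Tween 20. Started with 1 mM NAD+ and 30 uM prostaglandin E2; NADH fluorescence (360/450 nm) read 5 times over 30-s intervals, last minus first.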
ALDH1A1 block – blocks purified human ALDH1A1 activity; hit rate 7.3% among 220,000; Purified ALDH1A1, NADH fluorescence, propionaldehyde substrate; P00352; AID 1030; Potency, µM (top dose mostly 75.3 µM), for the others: at the highest dose activity, negative = inhibition, usual class: inhibitors;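 also: potency is read from the fitted curve at half-maximal effect; plate controls were no enzyme wells and a reference inhibitor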
HTT cytoprotect – protects HTT-Q103 PC12 cells, measured by ATP. PC12 HTT-Q103 induced, cytoprotection, ATP luminescence, 40 h. Potency, µM (highest dose often 56.4 µM), inactives show cytoprotection (ATP increase), hits mostly activators. hit rate 0.14% among 230,000. AID 1471; active = well fitted curve in the direction sought with a large enough effect; inconclusive = small, poorly fitted or top-dose-only effect, or another doubt; inactive = no such curve, though single readings can be large; an effect the other way counts as inactive or inconclusive; also: potency is read from the fitted curve at half-maximal effect; % of control where 0% means no effect; nearly all actives have a fitted effect of over 45% in size
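Rat PC12, Q103 Htt exon1-GFP fusion, ecdysone promoter; tebufenozide inducer 100 nM final; compound titration; qHTS, 1500 cells/well; ATPlite luminescent read.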
KDM4E inh – blocks human JMJD2E demethylase activity; B2RXH2; JMJD2E catalytic domain, FDH-coupled NADH fluorescence (FDH is formaldehyde dehydrogenase); Potency, µM (top dose mostly 57.1 µM), for inactives: at the highest dose activity change, negative = inhibition, most hits filed as inhibitors; hit rate 1.6% among 230,000;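 also: potency is read from the fitted curve at half-maximal effect; 0% = wells with enzyme and -100% = buffer wells without enzyme; nearly all actives have a fitted effect of over 50% in size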
CBFb RUNX1 block – blocks binding between human CBF-beta and RUNX1; Q01196+Q13951; Potency, µM (series often up to 59.8 µM), for inactives: at the highest dose activity, negative = inhibition, actives largely listed as inhibitors; 230,000 tested, under 10 active; AlphaScreen CBFb-His/RUNX1-biotin binding, biochemical; active = well fitted curve in the direction sought with a large enough effect; inconclusive = small, poorly fitted or top-dose-only effect, or another doubt; inactive = no such curve, though single readings can be large; an effect the other way counts as inactive or inconclusive; also: % of control where 0% means no effect
Target sequence (Q01196 whole entry, looked up): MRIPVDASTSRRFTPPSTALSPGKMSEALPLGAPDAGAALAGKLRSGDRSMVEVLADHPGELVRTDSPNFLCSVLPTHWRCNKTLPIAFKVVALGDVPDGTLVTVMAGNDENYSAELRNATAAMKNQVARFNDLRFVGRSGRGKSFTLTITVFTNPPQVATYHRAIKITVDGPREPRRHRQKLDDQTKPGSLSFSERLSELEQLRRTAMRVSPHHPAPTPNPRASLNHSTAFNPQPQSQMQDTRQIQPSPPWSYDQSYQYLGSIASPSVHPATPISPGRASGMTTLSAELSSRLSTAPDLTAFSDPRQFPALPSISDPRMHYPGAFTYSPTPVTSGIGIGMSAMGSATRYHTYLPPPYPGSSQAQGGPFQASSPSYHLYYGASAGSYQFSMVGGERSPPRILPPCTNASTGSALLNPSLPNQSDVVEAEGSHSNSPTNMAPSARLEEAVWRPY
Target sequence (Q13951 whole entry, looked up): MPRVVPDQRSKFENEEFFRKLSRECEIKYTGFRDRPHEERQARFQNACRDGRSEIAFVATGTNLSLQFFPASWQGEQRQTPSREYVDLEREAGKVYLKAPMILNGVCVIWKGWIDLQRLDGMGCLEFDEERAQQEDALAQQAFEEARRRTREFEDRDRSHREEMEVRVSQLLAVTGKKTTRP
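Interaction loss through any mechanism counts as activity. Pre-formed complex of His-CBF-beta and biotin-RUNX1 (30 nM apiece) is incubated with compound 15 min, then with 50 ng nickel and 50 ng streptavidin beads for 90 min before AlphaScreen detection.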
* marks the source's active call; other numbers are inactive results; ? = inconclusive; nt = no result given; ! = a repeat was not active; [ ] = remark or other dose. Sampled rows, rich in hits. Any-hit rate of the full collection: about 9.8%. Unless noted, calls follow the shape of the dose curve; as a rule, active = well fitted inhibition curve with a large enough effect (not every such curve was filed as active); inconclusive = small, poorly fitted or top-dose-only effect, or another doubt; inactive = no such curve, though single readings can be large or run the other way.

SMILES	HTT aggregate	HPGD inh	ALDH1A1 block	HTT cytoprotect	KDM4E inh	CBFb RUNX1 block
Nc1nc(SCC(=O)NCCOCCO)nc2sc3c(c12)CCCC3	-1%[9.22 µM]	nt	?	1%[10 µM]	1%	5%
CN(C)S(=O)(=O)N1CCN(CC(O)COc2ccc3cc(Br)ccc3c2)CC1 (configuration not stated)	11µM*	-14%	-9%	-32%[0.074 µM]	-5%	2%
CCn1c(O)c(N=NC(=O)CNc2cccc(C)c2)c2ccccc21	?	-11%	28µM*	-17%[10 µM]	-1%	-4%
C=CCCCCCCC=C	nt	-1%	-11%	-59%	nt	17%[21.7 µM]
COc1cccc(Cn2c(=O)c(-c3cccs3)nc3cncnc32)c1	nt	nt	-11%	9%	nt	nt
Cc1ccc2c(Cl)cc(Cl)c(OCC(=O)NC(=O)NCc3ccco3)c2n1	-1%	-8%	-10%	-22%	-5%	0%
CN=C1C=CC(=C(c2ccc(N(C)C)cc2)c2ccc(N(C)C)cc2)C=C1	8.9µM*	nt	nt	-99%	nt	nt
CN1CCN(CC(O)COc2ccc(C34CC5CC(CC(C5)C3)C4)cc2)CC1 (configuration not stated)	?	nt	-2%	-18%[10 µM]	8%	-7%
COc1ccc(S(=O)(=O)N(Cc2cccs2)C2CCCC2)cc1	?	-12%	8.9µM*	6%[0.074 µM]	6%	?
COC(=O)c1c(NC(=O)CC2NCCNC2=O)sc2c1CCCC2 (configuration not stated)	5%	-2%	?	-18%	-18%	0%
N#Cc1c(NC(=O)c2cnn3cccnc23)sc2c1CCCC2	19%[9.22 µM]	nt	13µM*	-46%[1.9 µM]	-11%	-1%
Cc1ccccc1N(CC(=O)N1CCOCC1)S(C)(=O)=O	-13%[9.22 µM]	nt	?	-28%[10 µM]	?	2%
Cc1ccc(SCCNC(=O)/C=C/c2ccccc2Cl)cc1	14%	?	13µM*	-3%	0%	-6%
O=C(C1CCCCN1S(=O)(=O)c1ccccc1)N1CCN(C(c2ccccc2)c2ccccc2)CC1 (configuration not stated)	-29%	-27%	-9%	-10%	6%	-13%
CCCCCCC1/C(=N/O)CCC1C(=O)OC (configuration not stated)	4µM*	-1%	3%	10%	-2%	4%
CCc1ccccc1N1CSC2=C(C#N)C(c3cc(OC)c(OC)cc3OC)CC(=O)N2C1 (configuration not stated)	?	7.9µM*	?	-28%[0.074 µM]	?	-3%
N#C/C(=C(/O)CSc1nnc(Cc2cccs2)n1C1CCCCC1)c1nc2ccccc2[nH]1	-3%	-18%	?	22%[10 µM]	5%	-2%
N#Cc1nc(-c2ccco2)oc1N1CCC(C(N)=O)CC1	-3%	?	?	9%	3.5µM*	2%
COc1ccc(CNC(=O)CN2C(=O)NC3(CCCCCC3)C2=O)cc1OC	32%	nt	-6%	-40%	-1%	2%
CN(C)c1ccc(CC2C(=O)Nc3ccccc32)cc1 (configuration not stated)	-6%[9.22 µM]	nt	nt	-1%[10 µM]	3.2µM*	-9%
CCOC(=O)C1CCN(c2c(NCc3ccc(N(C)C)cc3)c(=O)c2=O)CC1	15%[9.22 µM]	nt	nt	17%[10 µM]	-4%	-5%
Cc1onc(-c2ccccc2)c1CNS(=O)(=O)c1ccccc1	-21%[9.22 µM]	nt	?	-12%[10 µM]	4%	-1%
c1ccc(-c2nc(C3CCCCC3)no2)cc1	-12%	-1%	3%	-6%	3%	3%
COc1ccc(OCc2n(CC(=O)OC3CC(C)CCC3C(C)C)c3ccccc3[n+]2C)cc1 (configuration not stated)	-19%[9.22 µM]	nt	nt	-50%[10 µM]	4%	2%
Cc1cccc(C(=O)NC(=S)Nc2ccc(Cc3ccncc3)cc2)c1	-9%	?	20µM*	-47%	-8%	-14%
SMILES	HTT aggregate	HPGD inh	ALDH1A1 block	HTT cytoprotect	KDM4E inh	CBFb RUNX1 block
CCN(CC)S(=O)(=O)c1ccc(NC2c3ccccc3C(=O)N2c2ccc(C)cn2)cc1 (configuration not stated)	-1%	-12%	18µM*	-17%	2%	1%
Cc1cccc(NC(=O)c2ccccc2NC(=O)C2CCCCC2)c1C	?	2.5µM*	?	-14%	?	14%
OCCN1CC(O)C(O)C(O)C1CO (configuration not stated)	6%	-11%	6%	?	0%	2%
CCC(C(=O)Nc1ccccc1)c1ccccc1 (configuration not stated)	8%	-6%	3%	-5%[10 µM]	-7%	2%
CO/N=C/CC(=O)c1cnc(-c2ccc(Cl)cc2)s1	13%	nt	3.2µM*	-63%	?	-7%
COc1ccc(CNC(=O)Cn2cnc3c(=O)n(C)c(=O)n(C)c32)cc1	0.63µM*	-10%	-9%	-10%[0.074 µM]	8%	15%
Cn1c(=O)[nH]c(=O)c2c1nc(Br)n2CCCSc1nc2ccccc2o1	12%	22µM*	?	-1%[10 µM]	4%	6%
Nc1ccc(C23CC4CC(CC(CO)(C4)C2)C3)cc1	14%	-9%	11µM*	-128%	2%	3%
CSc1nc2ccc(NS(=O)(=O)c3cccc(Cl)c3Cl)cc2s1	2%	16µM*	?	-12%[10 µM]	6%	-4%
NCCSCc1ccccc1Cl	nt	-15%	-11%[13.5 µM]	-6%[10 µM]	nt	nt
CCOc1cc(/C=C2/C(=N)N3OC(C)=CC3=NC2=O)ccc1OC(=O)c1ccco1	26%	nt	10µM*	1%	?	-5%
COc1ccc(Oc2ccc(N/C=C3/CCCC3=O)cc2)cc1	17%	-18%	?	-35%[10 µM]	?	-5%
CCOC(=O)c1c(N)sc(C(N)=O)c1C	-6%	?	25µM*	0%	5%	9%
CCCCCCCCCCCCCc1ccco1	nt	-8%	-3%	nt	-17%	nt
CC(C)c1ccc(NC(=O)C(c2ccccc2)N2CCN(C(=O)c3ccco3)CC2)cc1 (configuration not stated)	?	-17%	13µM*	-54%	-3%	-2%
O=C(N/N=C/c1cccs1)[C@H]1C[C@@H]1c1ccccc1	2%	-5%	10%	16%[10 µM]	4%	-3%
Cc1cccn2c(=O)c(/C=C(\C#N)C(=O)NC3CCS(=O)(=O)C3)c(N3CCC(C(N)=O)CC3)nc12 (configuration not stated)	-4%	?	5%	2%[10 µM]	?	-2%
O=S(=O)(c1cccc2cnccc12)N1CCCNCC1	13µM*!	-3%	0%	?	-9%	6%
C=C1c2ccccc2O[C@H](C(=O)OCC)C1OC (mixture of isomers)	nt	-11%	32µM*	-22%[96.6 µM]	nt	-3%[89.1 µM]
O=C(NNC(=O)C(O)(c1ccccc1)c1ccccc1)C1CC1	10%	nt	4%	-11%	5%	1%
O=C(NC(=O)c1ccccc1O)c1ccc2c(c1)CCO2	-10%[9.22 µM]	nt	nt	-57%[10 µM]	3%	11%
